PubChem BioAssay AID2685 (National Center for Advancing Translational Sciences (NCATS), 2010)
Screen size: about 320,000 compounds; about 2,100 (0.66%) were called active. Another 53% or so got no clear call; they are omitted. The call rests on the fitted dose curve; in most records, active means well fitted inhibition curve with a large enough effect in the signal ratio, with a control signal flat (not every such curve was filed as active); inconclusive means small, poorly fitted or top-dose-only effect, or effect the other way, or a change in a side signal; inactive means flat fitted curve, though single readings scatter; the % refers to the signal ratio. The sample as a whole holds a higher share of actives than the screen did.

Assay: qHTS Assay for Lipid Storage Modulators in Drosophila S3 Cells;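 on cell number change: cells counted by Cell Tracker Red CMTPX staining in the red channel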
Conditions: BODIPY lipid droplet fluorescence, 18-24 h, cells fed with added oleic acid; cell number change: measured here: cell count max response; series mostly up to 46.1 µM
Method in brief: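 Drosophila S3 cells loaded with oleic acid (400 uM, as added) and compounds at several concentrations; lipid droplets imaged by 488-nm laser-scanning cytometry, 500–530 nm intensity and object ratio to cell channel. Percent activity normalized to 20 uM Triacsin C.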
Potency means the concentration at half of the fitted maximal effect.

Structure (SMILES)	Potency	cell number change
CCOCC(=O)N1CCCC(C(=O)OCC)C1 (stereo not drawn)	18.4 µM (active)	-14.8%
O=C1ON=C(c2ccccc2)/C1=C/c1cccnc1	inactive	4.4%
CC12CC(c3ccccc3O1)C(C(=O)NCc1ccccc1)C(=O)N2 (stereo not drawn)	29.1 µM (active)	13.7%
CC(=O)Nc1ccc(SC(C)C(=O)NC(N)=O)cc1 (stereo not drawn)	29.1 µM (active)	-18.8%
CCC(C)C(NC(=O)OCc1ccccc1)C(=O)NC(Cc1ccc(O)cc1)C(=O)OC (stereo not drawn)	inactive	15.2%
Cc1cc(C)cc(NC(=O)CSc2ncc(S(=O)(=O)c3ccccc3)c(=O)[nH]2)c1	inactive	4.62%
CC(NC(=O)c1ccncc1)C(c1cccs1)N1CCOCC1 (stereo not drawn)	inactive	1.4%
CNC(=O)c1ccc(OC2CSC2)cc1	16.4 µM (active)	-3.88%
O=C(c1ccccc1C(=O)N1CCN(c2ccc(F)cc2)CC1)N1CCN(c2ccc(F)cc2)CC1	2.59 µM (active)	-27%
COc1ccc(-c2onc3ccc(Cl)cc23)cc1	inactive	
CCCCN(C(=O)c1ccccc1F)c1c(N)n(CCC)c(=O)[nH]c1=O	inactive	28.6%
O=C(CCc1nnc2n(CCc3ccccc3)c(=O)c3ccccc3n12)NCCCN1CCCCC1	inactive	-8.94%
COc1ccc(OC)c(CNC(=O)C(C)n2nc(C)c3c(C)n(-c4ccccc4)nc3c2=O)c1 (stereo not drawn)	inactive	-28%
CCc1nn(C(CC)C(=O)NCc2cccs2)c(=O)c2cc3occc3n12 (stereo not drawn)	inactive	-4.96%
O=C(NCCCN1CCOCC1)C1(c2ccccc2)CCCC1	inactive	-15.4%
CN1CCN(c2ncnc3sc(-c4ccccc4)cc23)CC1	inactive	24.2%
S=C(NCc1cccc(Cl)c1)NCc1ccco1	inactive	29.3%
O=C(NCCN1CCOCC1)c1cccc(S(=O)(=O)N2CCCC2)c1	inactive	2.89%
O=C(NC1CCCC1)C(c1ccncc1)N(C(=O)Cc1cccs1)c1ccc(F)cc1 (stereo not drawn)	29.1 µM (active)	3.33%
COc1ccccc1OCc1cc(C(=O)N2CCCC(OCc3cccnc3)C2)no1 (stereo not drawn)	inactive	8.19%
Cc1ccc2nc(/C(C#N)=C\c3ccc([N+](=O)[O-])o3)[nH]c2c1	6.51 µM (active)	-22.5%
CCOc1ccc(CCNC(=O)c2ccccc2OCc2c(C)noc2C)cc1OCC	inactive	4.08%
CCCn1c(-c2cccc([N+](=O)[O-])c2)nc2c1c(=O)[nH]c(=O)n2Cc1ccccc1	inactive	1.66%
CN(C)C(=S)Nc1cccc(F)c1	inactive	0.661%

Structure (SMILES)	Potency	cell number change
O=S(=O)(NCC(c1ccco1)N1CCN(c2ccccc2)CC1)c1ccc(F)cc1 (stereo not drawn)	inactive	9.35%
CN(C)c1nc(NCc2ccccc2)nc(N/N=C/c2ccc(Cl)cc2Cl)n1	inactive	-26.7%
COc1ccc(C2CC3(CC(C)(C)NC(SC)=N3)Oc3cc(O)cc(C)c32)cc1 (stereo not drawn)	23.1 µM (active)	26.2%
Cc1cccc(NC(=O)c2ccc(NCCc3ccccc3)c([N+](=O)[O-])c2)c1	16.4 µM (active)	11.4%
CCOc1ccc2oc(C(=O)OCC(=O)NC(=O)NC)c(C)c2c1	inactive	-6.07%
COc1ccc(Cl)cc1S(=O)(=O)N1CCC(C(=O)NCC2CCCO2)CC1 (stereo not drawn)	inactive	6.08%
CCCC(=O)OCC(=O)c1[nH]c(C)c(C(C)=O)c1C	inactive	5.74%
CN(C)S(=O)(=O)N1CCC(Oc2cccc(C(=O)NC3CCCCCC3)c2)CC1	inactive	
O=C1CCCN1CCCNS(=O)(=O)c1ccc(Cl)c(C(=O)N2CCOCC2)c1	23.1 µM (active)	-15.3%
COCc1nnc(NS(=O)(=O)c2ccc(C)cc2)s1	inactive	-2.98%
COCCNC(=O)CC(NS(=O)(=O)c1ccc(NC(C)=O)cc1)C(C)C (stereo not drawn)	5.8 µM (active)	-2.55%
COc1ccccc1NC(=O)Nc1c(C)nn(C)c1C	inactive	22.1%
COc1ccc(S(=O)(=O)Nc2c(NC3CCCCC3)c3ccccc3oc2=O)cc1Cl	inactive	-20.1%
Cc1ccc(NC(=O)c2ccc(S(=O)(=O)N3CCC(C)CC3)cc2)cc1	inactive	29.6%
CC(C(=O)Nc1ccc2nccnc2c1)N1C(=O)C2C3C=CC(C3)C2C1=O (stereo not drawn)	inactive	0.122%
CCOc1ccc(CN2CCC(Cc3ccccc3)CC2)cc1	inactive	27.4%
COc1ccc(N(C(=O)CNC(=O)c2ccco2)C(C(=O)NCC2CCCO2)c2ccccc2)cc1OC (stereo not drawn)	inactive	7.66%
Cc1cccc(CS(=O)(=O)c2ncc(Cl)c(C(=O)Nc3c(C)cccc3C)n2)c1	inactive	14.9%
CCOc1ccc(NC(=O)C2CCC(CNc3c(N4CCCCC4)c(=O)c3=O)CC2)cc1 (stereo not drawn)	inactive	
COCCCNC(=O)CSc1nc2ccccc2c(=O)n1Cc1ccc2c(c1)OCO2	inactive	-4.93%
COc1ccc(CN2CCSCC2)cc1C	23.1 µM (active)	8.44%
O=C(CN1CCCCCC1)Nc1ccc([N+](=O)[O-])cc1Cl	inactive	-17.1%
O=C1Nc2ncccc2OC1CCCl (stereo not drawn)	inactive	11.9%
CC(C)CC(=O)/C=C/n1c(=S)oc2ccccc21	23.1 µM (active)	-3.17%

Structure (SMILES)	Potency	cell number change
CC1(C)CC(=O)C=C(NCCc2ccccc2)C1	inactive	5.18%
O=C(NCCS(=O)(=O)N1CCN(c2ccc(F)cc2)CC1)C1CC(=O)N(c2ccccc2)C1 (stereo not drawn)	inactive	4.61%
O=C(CN1C(=O)/C(=C/c2ccc(F)cc2)SC1=S)NC1CCS(=O)(=O)C1 (stereo not drawn)	inactive	-19.3%
Cc1ccc(-c2nn(-c3ccccc3)c3[nH]c(=O)c(CNCCN(C)C)cc23)cc1	inactive	-8.5%
Cc1ccc(S(=O)(=O)N2CCOCC2)cc1NC(=O)COc1ccc(C(=O)c2ccccc2)cc1	7.31 µM (active)	12.9%
CCOC(=O)COc1ccc(Br)cc1/C=C1\SC(N)=NC1=O	5.8 µM (active)	-21.5%
Cc1ccccc1NC(=O)c1c(C)cc(=O)oc1C	inactive	
COc1cc(/C=C(/C(=O)c2cccs2)c2nc3ccccc3[nH]2)ccc1O	inactive	-19%
COc1ccc(N2CCN(C(=O)CCCn3c(=O)c4cccn4c4cccnc43)CC2)cc1	inactive	22.2%
O=C(CS(=O)c1ccccc1[N+](=O)[O-])Oc1ccc(Br)cc1 (stereo not drawn)	inactive	2.35%
COc1ccc(C(=O)/C=C/Nc2ccc(S(=O)(=O)Nc3cc(OC)nc(OC)n3)cc2)c(OC)c1	29.1 µM (active)	34.2%
CCCc1cc(=O)n2[nH]c(C)c(-c3ccc(OC)cc3)c2n1	18.4 µM (active)	16.5%
Cc1ccc(S(=O)(=O)N2CCCCCC2)cc1[N+](=O)[O-]	inactive	-8.44%
Cc1cccc(/C=C2\Sc3ccc(C(=O)N4CCC(C)CC4)cc3N(C)C2=O)c1	inactive	
CC(=O)c1ccc(Oc2cc(C(F)(F)F)cnc2C(N)=O)cc1	inactive	26.2%
CCOc1c(CNc2nnnn2C)cccc1OC	inactive	15.4%
COc1ccccc1C(=O)NCCn1cc(SCC(=O)NCC2CCCO2)c2ccccc21 (stereo not drawn)	18.4 µM (active)	-16.8%
CCc1ccccc1N(CC(=O)Nc1cccc(N(C)S(C)(=O)=O)c1)S(C)(=O)=O	inactive	5.08%
O=C(O)c1cc(N=Nc2c(O)ccc3ccccc23)cc(C(=O)O)c1	inactive	0.308%
COc1ccc(-n2c(=S)[nH]c3cc(C(=O)Nc4ccc(F)cc4)ccc3c2=O)c(OC)c1	16.4 µM (active)	32.1%
Cc1cccc(C(=O)Nc2nnc(S(=O)(=O)N3CCOCC3)s2)c1	inactive	-0.612%
CC(=O)NCCn1c(SCC#N)nc2ccccc2c1=O	inactive	8.06%
Cn1c2ccccc2c2nnc(SCC(=O)NC3CCCC3)nc21	inactive	-23.7%
CCn1c(SCC(=O)Nc2ccc(C(C)=O)cc2)nnc1C1CC1	inactive	13.3%

Structure (SMILES)	Potency	cell number change
O=C(CN(C(=O)c1csnn1)c1cccc(Cl)c1)NCCc1ccccc1	inactive	12.4%
CCCNC(=O)c1cn(CC)c2cc(N3CCN(C(=O)c4ccco4)CC3)c(F)cc2c1=O	16.4 µM (active)	-23.8%
O=C(O)c1ccc(-c2nnc(-c3cccc(Br)c3)o2)cc1	inactive	12.2%
CCOC(=O)c1cccc(NC(=O)CNC(=O)C2CCCCC2)c1	inactive	12.1%
COc1cc(OC)cc(C(=O)OCC(=O)Nc2sccc2C(N)=O)c1	inactive	2.18%
COc1ccc(N(CC(=O)Nc2ccc(OC)cc2OC)S(=O)(=O)c2ccccc2)cc1	inactive	-4.04%
C=CCOc1ccccc1CNc1ccc2c(c1)OCCO2	inactive	-4.69%
CCC1CN(C(=O)N2CCC(C(=O)NCc3ccc(C)o3)CC2)c2ccccc2O1 (stereo not drawn)	inactive	
N#CC1(NC(=O)COc2cc(F)ccc2[N+](=O)[O-])CCCCC1	11.6 µM (active)	-12.3%
CSc1ccc(/C=C/C(=O)c2ccc(NC(C)=O)cc2)cc1	inactive	
O=C(N[C@H]1CC1c1ccccc1)c1ccc([N+](=O)[O-])cc1 (stereo partly drawn)	inactive	-1.22%
O=C(CNc1ccc(F)cc1)N/N=C/c1c(O)ccc2ccccc12	inactive	-11.6%
COC(=O)c1c(NC(=O)CN2C(=O)NC3(CCC(C)CC3)C2=O)sc2c1CCC2 (stereo not drawn)	inactive	-11.8%
O=C(Nc1nccs1)c1cccc(S(=O)(=O)N2CCOCC2)c1	inactive	0.981%
CC(NC(=O)CN1c2cccc3cccc(c23)S1(=O)=O)c1ccc(S(N)(=O)=O)cc1 (stereo not drawn)	inactive	20.8%
Clc1cccc(NCc2nnc(SCc3ccccc3)o2)c1	inactive	-10.7%
CCOCCCn1c(=S)[nH]c2cc(C(=O)NCCc3ccccc3)ccc2c1=O	inactive	
O=C(CCCC(=O)OCC(F)(F)C(F)F)Nc1ccc(NC(=O)CCCC(=O)OCC(F)(F)C(F)F)cc1	inactive	25.6%
Cc1ccc(-n2ncc(C(=O)NC3CC3)c2C2CCN(C(=O)OC(C)(C)C)CC2)cc1	inactive	-12.2%
COc1ccccc1C(=O)Nc1ccc2[nH]ncc2c1	inactive	0.824%
CCN(C(=O)CN1CCN(c2ccccc2)CC1)c1c(N)n(Cc2ccccc2)c(=O)[nH]c1=O	13 µM (active)	-21.7%
Cc1ccc(S(=O)(=O)CC(=O)Nc2nc(C(C)(C)C)cs2)cc1	inactive	18.4%
NC(=O)C1CCN(CC(=O)Nc2ccccn2)CC1	inactive	
CCOC(=O)C(C(=O)OCC)c1c([N+](=O)[O-])c(=O)n2c3c(cccc13)CCC2	inactive	0.163%
